The text below walks through data of PubChem BioAssay (NCATS).

Structures are written as SMILES. Unmarked numbers belong to inactive results. Inconclusive results are not listed. The source made the active and inactive calls. Unless noted, calls come from the whole dose curve; as a rule, active = well fitted curve in the direction sought with a large enough effect; inconclusive = small, poorly fitted or top-dose-only effect, or another doubt; inactive = no such curve, though single readings can be large; an effect the other way counts as inactive or inconclusive.

In test [1] the target is Voltage-gated inwardly rectifying potassium channel KCNH2 (Homo sapiens) (UniProt Q12809). Briefly: qHTS Assay for Small Molecule Inhibitors of the Human hERG Channel Activity (AID 588834).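 Note: lower thallium flux fluorescence means stronger hERG block; nearly all actives have a fitted effect of over 50% in size.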 Note: potency is the fitted concentration of half-maximal effect. An outline of the steps: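 Measured: FluxOR fluorescence after thallium stimulation in U2OS cells transduced with hERG by baculovirus. Compounds pre-incubated around 10 min; medium Opti-MEM with 2% FCS. AC50 from Hill equation.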
For orientation: Quantitative high-throughput screening tests each substance at several concentrations.

Test [2] deals with Glutaminase kidney isoform, mitochondrial (Homo sapiens) (UniProt O94925). Briefly: qHTS for Inhibitors of Glutaminase (GLS): LOPAC Validation (AID 624146).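 Note: glutamate product detected by oxidase and peroxidase coupled Amplex red fluorescence gain; series mostly up to about 46 µM; % is set by controls: 0 for no effect and ±100 for the full control effect; nearly all actives have a fitted effect of over 60% in size.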 In short, it runs like this: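 Enzyme dispensed in phosphate buffer (45 mM, pH 8.2, 0.02% Tween-20), compounds pinned in, then 1 mM L-glutamine solution and the glutamate oxidase–HRP–Amplex Red mix added; fluorescence read immediately and again after 30 min at room temperature.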

A short description of test [3]: qHTS of Trypanosoma Brucei Inhibitors: LOPAC Validation (AID 624147). Note: 0% is about no effect. An outline of the steps:
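Readout: single end-point luminescence (Kinase-Glo Plus, 10 min). Reaction conditions were TbPYK/substrate plus 130 uM ADP, 45 min at RT, pH 7.2 TEA buffer. No-enzyme wells served as controls, and data were normalized before concentration-response fitting.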

Test [4] addresses Glucagon-like peptide 1 receptor (Homo sapiens) (UniProt P43220). Briefly: qHTS of GLP-1 Receptor Agonists: LOPAC Validation (AID 624148).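 For activation: 0% is about no effect; higher luminescence signal means agonism.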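 Note: luminescence from a luciferase reporter switched on by cAMP.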 Note: potency is the fitted concentration of half-maximal effect. In short, it runs like this:
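Agonism scored as increased luciferase luminescence driven by cAMP in HEK293 clones carrying GLP-1R. Cells settled 12 hours, received compound for 4-6 hr at 37 deg C, 5% CO2, and were read after 12 min detection reagent at RT.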

A short description of test [5]: qHTS of Nrf2 Activators: LOPAC Validation (AID 624149). Note: 0% is about no effect. In short, it runs like this: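 ARE reporter activation measured in AREc32 firefly luciferase cells after 24 hr compound exposure; Steady-Glo luminescence.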
Test [6] in a line: HTS Assay for Allosteric Antagonists of the Human D2 Dopamine Receptor: Hit Validation in HTRF (AID 624455). Note: potency is the fitted concentration of half-maximal effect.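 Note: stable D1 dopamine receptor cell line scored for blocking the D1 response.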 An outline of the steps:
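Signal from an HTRF read-out in D1-expressing stable cells gave hit activity as inhibition of the D1 response.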

Test [7] can be described thus: qHTS assay for small molecule agonists of the antioxidant response element (ARE) signaling pathway (AID 651741; active = well fitted activation curve with a large enough effect in the signal ratio; the % refers to the signal ratio; note: % of control where 0% means no effect). An outline of the steps: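 Seeding 2,000 ARE-bla HepG2 cells per well preceded a 5 h incubation at 37 C/5% CO2 and a 16 h compound exposure at 37 C. Beta-lactamase reporter activity was then quantified by fluorescence after 2 h with LiveBLAzer B/G FRET substrate.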

Test [8] is described as follows: qHTS assay for small molecule activators of the nuclear factor-kappa B (NF-kB) signaling pathway (AID 651749; active = well fitted activation curve with a large enough effect in the signal ratio; the % refers to the signal ratio; note: series mostly up to about 77 µM; % of control where 0% means no effect). As to conditions: NF-kB-bla ME-180 cells, beta-lactamase FRET ratio, 16 h; active compounds read high. An outline of the steps: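 Stably transfected ME-180 line; NF-kB response element upstream of beta-lactamase. Treatment: compound or DMSO, 16 hr. Detection: fluorescent FRET substrate.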

Test [9] is described as follows: qHTS assay for small molecule disruptors of the mitochondrial membrane potential - 1 hr assay (AID 651754; calls by dose curve; note: % is set by controls: 0 for no effect and ±100 for the full control effect; nearly all actives have a fitted effect of over 35% in size). An outline of the steps: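 Steps: seed HepG2 cells and let attach overnight; pin-transfer compound or vehicle; incubate 1 hr at 37C; add Mito-MPS dye for 30 min; read two-channel fluorescence for monomer and aggregate forms.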
Test [10] is described as follows: qHTS assay for small molecule disruptors of the mitochondrial membrane potential - 5 hr assay (AID 651755; calls by dose curve; note: % is set by controls: 0 for no effect and ±100 for the full control effect; nearly all actives have a fitted effect of over 40% in size). An outline of the steps: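 HepG2, 2,000 cells/well, overnight attach; cpd or DMSO 5 hr, 37C/5% CO2; Mito-MPS 30 min 37C; fluor 490/535 + 540/590 nm.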
Test [11] deals with Tumor necrosis factor (Homo sapiens) (UniProt P01375). The test can be described thus: qHTS assay to identify small molecules that stimulate Tumor Necrosis Factor-alpha (TNF-alpha) secretion (AID 651757; active = well fitted curve in the direction sought with a large enough effect in the signal ratio; the % refers to the signal ratio; note: 0% is about no effect). An outline of the steps: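 Secreted TNF-alpha from compound-treated THP-1 cells (17 hrs, 37 C) was quantified with a homogeneous time-resolved fluorescence antibody assay.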

Test [12] in a line: qHTS assay for environmental chemicals that activate the Aryl hydrocarbon Receptor (AhR) signaling pathway (AID 651777). Note: % of control where 0% means no effect; nearly all actives have a fitted effect of over 15% in size. Particulars: 1A2-DRE human hepatoma cells, luciferase, 24 h; active compounds read high. An outline of the steps:
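Reporter gene assay: hepatoma cells with DRE/CYP1A2-luciferase, 24 hr compound incubation at 37 C, 5% CO2, luminescence after One-Glo (30 min, RT).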

For test [13], the target named is Peroxisome proliferator-activated receptor alpha (Homo sapiens) (UniProt Q07869). Briefly: qHTS assay for small molecule agonists of the peroxisome proliferator-activated receptor alpha (PPARalpha) signaling pathway (AID 651778). Note: % of control where 0% means no effect. As to conditions: PathHunter PPARalpha complementation, chemiluminescence, 6 h; max response: active compounds read high. In short, it runs like this:
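Chemiluminescence from complemented enzyme reported PPARalpha activation in cells after 6 hr of compound treatment at 37 C. The detection reagent was incubated for 60 min at room temperature, and compounds were scored as agonists.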

Chain of Voltage-gated inwardly rectifying potassium channel KCNH2 (Homo sapiens) (Q12809 whole entry, looked up): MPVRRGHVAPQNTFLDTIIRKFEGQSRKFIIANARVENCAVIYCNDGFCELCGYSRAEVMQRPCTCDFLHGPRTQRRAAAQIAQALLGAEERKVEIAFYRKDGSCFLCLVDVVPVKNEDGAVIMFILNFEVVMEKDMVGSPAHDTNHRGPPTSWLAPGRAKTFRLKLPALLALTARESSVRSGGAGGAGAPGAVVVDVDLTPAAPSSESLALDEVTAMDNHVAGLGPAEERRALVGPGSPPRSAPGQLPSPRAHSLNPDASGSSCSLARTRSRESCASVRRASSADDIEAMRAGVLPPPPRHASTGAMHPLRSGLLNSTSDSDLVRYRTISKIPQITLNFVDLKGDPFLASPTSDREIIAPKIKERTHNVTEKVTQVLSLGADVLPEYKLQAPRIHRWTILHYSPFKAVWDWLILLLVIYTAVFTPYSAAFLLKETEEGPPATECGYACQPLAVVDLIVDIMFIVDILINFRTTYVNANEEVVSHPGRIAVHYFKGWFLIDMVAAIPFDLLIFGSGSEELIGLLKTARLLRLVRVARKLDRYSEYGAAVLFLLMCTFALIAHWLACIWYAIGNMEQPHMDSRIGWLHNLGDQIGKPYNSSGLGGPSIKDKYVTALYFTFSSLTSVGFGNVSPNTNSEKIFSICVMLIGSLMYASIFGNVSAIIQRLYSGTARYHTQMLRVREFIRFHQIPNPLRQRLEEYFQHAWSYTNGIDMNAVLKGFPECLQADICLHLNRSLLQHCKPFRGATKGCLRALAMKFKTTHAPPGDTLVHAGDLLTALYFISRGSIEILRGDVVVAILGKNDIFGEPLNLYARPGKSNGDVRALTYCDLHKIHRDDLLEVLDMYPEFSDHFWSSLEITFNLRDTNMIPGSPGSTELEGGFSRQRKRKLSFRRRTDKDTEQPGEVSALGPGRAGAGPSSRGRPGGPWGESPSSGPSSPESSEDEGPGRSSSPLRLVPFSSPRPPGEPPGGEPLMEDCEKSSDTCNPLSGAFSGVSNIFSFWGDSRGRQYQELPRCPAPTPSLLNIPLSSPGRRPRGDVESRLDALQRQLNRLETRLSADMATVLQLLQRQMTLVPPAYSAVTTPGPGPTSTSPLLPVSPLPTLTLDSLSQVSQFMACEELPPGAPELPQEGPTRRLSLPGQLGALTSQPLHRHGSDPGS
Chain of Glucagon-like peptide 1 receptor (Homo sapiens) (P43220 whole entry, looked up): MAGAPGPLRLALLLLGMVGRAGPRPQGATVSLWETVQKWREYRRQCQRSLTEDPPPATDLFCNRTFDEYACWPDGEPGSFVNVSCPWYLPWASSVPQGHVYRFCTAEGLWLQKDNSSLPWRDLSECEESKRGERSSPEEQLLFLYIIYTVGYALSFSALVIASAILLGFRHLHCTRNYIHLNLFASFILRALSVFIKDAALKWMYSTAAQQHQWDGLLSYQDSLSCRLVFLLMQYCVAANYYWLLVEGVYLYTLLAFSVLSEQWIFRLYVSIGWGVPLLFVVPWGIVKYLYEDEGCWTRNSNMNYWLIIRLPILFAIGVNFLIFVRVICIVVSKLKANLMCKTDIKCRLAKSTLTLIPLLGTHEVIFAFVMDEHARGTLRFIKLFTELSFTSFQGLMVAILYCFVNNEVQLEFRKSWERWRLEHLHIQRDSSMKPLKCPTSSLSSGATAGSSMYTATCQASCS
Chain of Glutaminase kidney isoform, mitochondrial (Homo sapiens) (O94925 whole entry, looked up, canonical isoform): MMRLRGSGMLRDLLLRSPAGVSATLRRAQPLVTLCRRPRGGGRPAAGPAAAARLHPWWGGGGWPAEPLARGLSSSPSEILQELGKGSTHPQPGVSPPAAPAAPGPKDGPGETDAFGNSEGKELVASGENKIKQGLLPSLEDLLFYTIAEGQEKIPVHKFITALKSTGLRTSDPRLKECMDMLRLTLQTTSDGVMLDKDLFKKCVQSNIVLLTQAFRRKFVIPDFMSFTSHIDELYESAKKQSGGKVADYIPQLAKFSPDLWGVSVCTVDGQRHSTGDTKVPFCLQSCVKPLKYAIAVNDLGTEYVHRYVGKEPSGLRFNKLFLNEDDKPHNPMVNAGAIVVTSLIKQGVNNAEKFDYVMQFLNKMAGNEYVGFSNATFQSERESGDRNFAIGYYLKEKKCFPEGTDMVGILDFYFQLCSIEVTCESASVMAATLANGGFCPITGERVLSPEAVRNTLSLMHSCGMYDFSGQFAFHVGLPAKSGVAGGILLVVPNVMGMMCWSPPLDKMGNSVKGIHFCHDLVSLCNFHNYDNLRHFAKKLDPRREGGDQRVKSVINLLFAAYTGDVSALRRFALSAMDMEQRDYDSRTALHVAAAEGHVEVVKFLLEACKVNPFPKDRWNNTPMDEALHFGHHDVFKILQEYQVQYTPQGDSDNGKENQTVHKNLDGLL
Chain of Tumor necrosis factor (Homo sapiens) (P01375 whole entry, looked up): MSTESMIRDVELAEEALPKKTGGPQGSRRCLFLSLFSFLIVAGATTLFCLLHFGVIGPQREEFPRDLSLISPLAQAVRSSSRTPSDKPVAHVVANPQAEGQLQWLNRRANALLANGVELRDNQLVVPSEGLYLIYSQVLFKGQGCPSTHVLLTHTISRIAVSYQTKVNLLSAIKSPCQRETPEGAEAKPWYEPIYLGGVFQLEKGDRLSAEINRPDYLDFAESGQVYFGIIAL
Chain of Peroxisome proliferator-activated receptor alpha (Homo sapiens) (Q07869 whole entry, looked up): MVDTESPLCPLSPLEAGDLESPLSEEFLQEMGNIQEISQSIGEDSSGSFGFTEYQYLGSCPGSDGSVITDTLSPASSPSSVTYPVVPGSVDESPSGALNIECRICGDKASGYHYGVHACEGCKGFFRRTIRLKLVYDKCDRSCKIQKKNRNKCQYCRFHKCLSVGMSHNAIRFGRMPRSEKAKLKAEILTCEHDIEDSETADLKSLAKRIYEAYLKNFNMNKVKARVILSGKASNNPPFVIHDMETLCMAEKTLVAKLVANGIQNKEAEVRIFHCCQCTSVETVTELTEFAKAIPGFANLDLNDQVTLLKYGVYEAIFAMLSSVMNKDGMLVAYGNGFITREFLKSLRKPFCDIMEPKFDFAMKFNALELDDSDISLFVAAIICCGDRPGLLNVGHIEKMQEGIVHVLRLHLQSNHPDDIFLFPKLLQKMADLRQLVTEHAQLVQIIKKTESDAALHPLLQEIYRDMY

`NC(=O)c1ccccc1`: the Potency entry in [1], in test [2], in test [3], in [4], in test [5] and in test [6] was “inactive” in each case. Besides, the Potency entry in test [7] is “inactive”. For the same compound, the activation is 1.72% in test [8] and 0.0429% in test [12]. The result in [9], in [10] and in test [11] was inactive. In addition, in test [13], the max response is 0.54%.
As to `CO/N=C(\C(=O)N[C@@H]1C(=O)N2C(C(=O)O)=C(CSc3nc(=O)c(O)nn3C)CSC12)c1csc(N)n1` (stereo partly specified), the Potency result in [1], in [2], in [3], in test [4], in test [5] and in [6] was “inactive” each time.
Take `Nc1ccc(N2C(=O)c3ccccc3C2=O)c(Cl)c1`: the Potency result in [1], in [2], in test [3], in test [5] and in test [6] was “inactive” throughout.
Take `NCC(O)c1ccc(O)c(O)c1` (stereo unspecified): the Potency entry in test [1], in [2], in test [3] and in test [5] was “inactive” in each case. The Potency in test [6] was 1.16 µM (active).
In the case of `Oc1cc(O)c2c(c1)O[C@H](c1ccc(O)c(O)c1)[C@@H](O)C2`, the Potency result in test [1], in test [3], in [4], in [5] and in test [6] was “inactive” in each case.
Turning to `NC1CONC1=O` (stereo unspecified), the Potency result in test [1], in test [3], in test [4], in test [5] and in test [6] was “inactive” in each case.
On to `COc1ccc2c(c1)c(CC(=O)O)c(C)n2Cc1ccc(Cl)cc1`, for which the Potency result in [1], in [3], in test [4], in [5] and in [6] was “inactive” in each case.
As to `NC(C(=O)N[C@@H]1C(=O)N2C(C(=O)O)=C(Cl)CS[C@H]12)c1ccccc1` (stereo partly specified), the Potency entry in [1], in test [3], in test [4], in test [5] and in test [6] was “inactive” each time.
As to `C=CCN1CCc2c(cc(O)c(O)c2Cl)C(c2ccccc2)C1` (stereo unspecified), the Potency in test [1] was 7.94 µM (active). Besides, the Potency result in test [3], in test [4] and in [5] was “inactive” throughout.
As to `CCCCS(=N)(=O)CC[C@H](N)C(=O)O` (stereo partly specified), the Potency result in test [1], in test [3], in test [4], in test [5] and in [6] was “inactive” each time.
In the case of `CCCCCC(O)CCCC(=O)O` (stereo unspecified), the Potency entry in test [1], in test [3], in test [4], in [5] and in test [6] was “inactive” throughout.
In the case of `O=c1[nH]ccc2c(O)cccc12`, the Potency entry in test [1], in test [3], in [4], in test [5] and in test [6] was “inactive” throughout.
Regarding `Cc1cc2c(cc1Cl)N(C(=O)Nc1ccnc3ccccc13)CC2`, the Potency entry in test [1], in test [3], in test [4], in test [5] and in test [6] was “inactive” each time.
Consider `O=C(O)c1ccccc1Nc1cccc(OCc2ccc3ccccc3n2)c1`, for which the Potency entry in [1], in test [3], in [4], in test [5] and in test [6] was “inactive” each time.
Turning to `Cn1c(=O)c2[nH]c(-c3ccc(S(=O)(=O)O)cc3)nc2n(C)c1=O`, the Potency entry in [1], in test [3], in test [4] and in [5] was “inactive” each time.
`CC(=O)/C(C)=N/O`: the Potency result in test [1], in [3], in test [4], in test [5] and in test [6] was “inactive” each time.
Regarding `COc1ccccc1N1CCN(CCCCNC(=O)c2ccc3ccccc3c2)CC1`, the Potency in [1] is 1.12 µM (active). For the same compound, the Potency entry in test [3], in test [4], in test [5] and in test [6] was “inactive” throughout.
Turning to `Cn1c(=O)[nH]c2ncn(C)c2c1=O`, the Potency result in test [1], in test [3], in [4], in [5] and in test [6] was “inactive” each time.
For `COc1ccc2c(c1)c(CC(=O)O)c(C)n2C(=O)c1ccccc1`, the Potency result in test [1], in test [3], in [4], in [5] and in test [6] was “inactive” each time.
Consider `OC[C@H]1NC[C@@H](O)[C@@H]1O`, for which the Potency entry in [1], in [3], in [4], in [5] and in test [6] was “inactive” each time.
Consider `Cc1nc(N=Nc2ccc(S(=O)(=O)O)cc2S(=O)(=O)O)c(COP(=O)(O)O)c(C=O)c1O`, for which the Potency entry in test [1], in test [3], in test [4], in test [5] and in test [6] was “inactive” throughout.
`COc1ccc2c(c1)CCC1C2CC[C@@]2(C)C1CC[C@@H]2NCCCCCCN1C(=O)C=CC1=O` (stereo partly specified): the Potency result in test [1], in test [3], in test [4], in test [5] and in test [6] was “inactive” throughout.
In the case of `Nc1ccc(CCNc2ncnc3c2ncn3C2OC(CO)C(O)C2O)cc1` (stereo unspecified), the Potency entry in test [1], in [3], in test [4], in test [5] and in [6] was “inactive” in each case.
As for `O=[N+]([O-])c1cccc2c(Br)[nH]nc12`, the Potency entry in test [1], in test [3], in test [4], in [5] and in test [6] was “inactive” throughout.
As to `CCCN(CCc1ccccc1)C1CCc2c(O)cccc2C1` (stereo unspecified), the Potency in [1] was 0.355 µM (active). In addition, the Potency result in test [3], in test [4] and in test [5] was “inactive” in each case.
Turning to `C=CCn1c(=O)c2c(nc(-c3ccc(S(=O)(=O)O)cc3)n2C)n(C)c1=O`, the Potency result in test [1], in test [3], in test [4], in [5] and in [6] was “inactive” throughout.
In the case of `CCCCC[C@H](CC(=O)NO)C(=O)N[C@H](C(=O)N1CCC[C@H]1CO)C(C)C`, the Potency entry in test [1], in test [3], in [4], in [5] and in test [6] was “inactive” each time.
`C=CC1(C)CC(=O)C2(O)C(C)(O1)C(OC(C)=O)C(O)C1C(C)(C)CCC(O)C12C` (stereo unspecified): the Potency entry in test [1], in test [3] and in test [5] was “inactive” throughout. The Potency is 1.03 µM (active) in test [4] and 0.517 µM (active) in [6].
In the case of `NC/C=C\C(=O)O`, the Potency entry in [1], in test [3], in test [4], in test [5] and in test [6] was “inactive” each time.
As to `NC1CCN(O)C1=O` (stereo unspecified), the Potency entry in test [1], in [3], in [4], in test [5] and in test [6] was “inactive” in each case.
